Test results from PubChem BioAssay (NCATS).
Records with an inconclusive call do not appear. The source made the active and inactive calls. Calls follow the shape of the dose curve; as a rule, active = well fitted curve in the direction sought with a large enough effect; inconclusive = small, poorly fitted or top-dose-only effect, or another doubt; inactive = no such curve, though single readings can be large; an effect the other way counts as inactive or inconclusive.

Assays:
[1] = qHTS of pediatric cancer cell lines to identify multiple opportunities for drug repurposing: Primary screen for NB1643 cells (AID 1347099); conditions: NB1643 neuroblastoma viability, CellTiter-Glo luminescence, 48 h; series mostly up to 46 µM; also: nearly all actives have a fitted effect of over 50% in size; also: potency is read from the fitted curve at half-maximal effect
Procedure, shortened: (§1)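 Plated cells (500-1,000 per well, growth media) were allowed to settle for 5 hours, treated with compound dilutions for 48 hours, then lysed with CellTiter-Glo for 15 min at room temperature before luminescence reading.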

[2] = qHTS of pediatric cancer cell lines to identify multiple opportunities for drug repurposing: Primary screen for LAN-5 cells (AID 1347100); conditions: LAN-5 neuroblastoma viability, CellTiter-Glo luminescence, 48 h; series mostly up to 46 µM; also: potency is read from the fitted curve at half-maximal effect
Procedure, shortened: (§2)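 Cells (500-1,000/well) rested 5 h, then received compounds for 48 h; metabolically active cells were measured by CellTiter-Glo luminescence. Final concentrations spanned up to 46 µM (MIPE, 11-point) or 0.59 nM-46 µM (NPC, 8-point) in primary screens, 11-point in follow-ups.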

[3] = qHTS of pediatric cancer cell lines to identify multiple opportunities for drug repurposing: Primary screen for Rh18 cells (AID 1347102); conditions: Rh18 rhabdomyosarcoma viability, CellTiter-Glo luminescence, 48 h; series mostly up to 46 µM; also: nearly all actives have a fitted effect of over 65% in size; also: potency is read from the fitted curve at half-maximal effect
Procedure, shortened: as §2

[4] = qHTS of pediatric cancer cell lines to identify multiple opportunities for drug repurposing: Primary screen for OHS-50 cells (AID 1347103); conditions: OHS-50 osteosarcoma viability, CellTiter-Glo luminescence, 48 h; series mostly up to 57.3 µM; also: nearly all actives have a fitted effect of over 40% in size; also: potency is read from the fitted curve at half-maximal effect
Procedure, shortened: as §2

[5] = qHTS of pediatric cancer cell lines to identify multiple opportunities for drug repurposing: Primary screen for RD cells (AID 1347104); conditions: RD rhabdomyosarcoma viability, CellTiter-Glo luminescence, 48 h; series mostly up to 46 µM; also: nearly all actives have a fitted effect of over 55% in size; also: potency is read from the fitted curve at half-maximal effect
Procedure, shortened: as §1

[6] = qHTS of pediatric cancer cell lines to identify multiple opportunities for drug repurposing: Primary screen for control Hh wild type fibroblast cells (AID 1347106); conditions: Hh wild-type fibroblast viability, CellTiter-Glo luminescence, 48 h; series mostly up to 46 µM;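 also: a drop in luminescence marks cytotoxicity and a rise apparent proliferation; nearly all actives have a fitted effect of over 55% in size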
Procedure, shortened: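 Cells (500-1,000/well) in growth media were settled 5 h at 37 degrees C, then given compounds for 48 h. Viability was read as CellTiter-Glo luminescence. Primary runs used MIPE at 11 points (0.78 nM-46 µM) and NPC at 8 points (0.59 nM-46 µM); follow-ups used 11 points.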

[7] = qHTS of pediatric cancer cell lines to identify multiple opportunities for drug repurposing: Primary screen for Rh41 cells (AID 1347108); conditions: Rh41 rhabdomyosarcoma viability, CellTiter-Glo luminescence, 48 h; series mostly up to 46 µM; also: nearly all actives have a fitted effect of over 70% in size; also: potency is read from the fitted curve at half-maximal effect
Procedure, shortened: as §1

[8] = qHTS of pediatric cancer cell lines to identify multiple opportunities for drug repurposing: Primary screen for MG 63 (6-TG R) cells (AID 1347105); conditions: MG 63 (6-TG R) viability, CellTiter-Glo, 48 h; series mostly up to 46 µM; also: nearly all actives have a fitted effect of over 50% in size; also: potency is read from the fitted curve at half-maximal effect
Procedure, shortened: as §1

[9] = qHTS of pediatric cancer cell lines to identify multiple opportunities for drug repurposing: Primary screen for Rh30 cells (AID 1347107); conditions: Rh30 rhabdomyosarcoma viability, CellTiter-Glo luminescence, 48 h; series mostly up to 46 µM; also: nearly all actives have a fitted effect of over 75% in size; also: potency is read from the fitted curve at half-maximal effect
Procedure, shortened: as §2

[10] = qHTS of pediatric cancer cell lines to identify multiple opportunities for drug repurposing: Primary screen for BT-12 cells (AID 1347101); conditions: BT-12 viability, CellTiter-Glo luminescence, 48 h; series mostly up to 57.3 µM; also: nearly all actives have a fitted effect of over 25% in size; also: potency is read from the fitted curve at half-maximal effect
Procedure, shortened: as §2

Measured: Potency

Cc1ccc(NC(=O)c2cccc(N(C)C)c2)cc1NC(=O)c1ccc(O)cc1
active: [1] 0.332 µM | [2] 2.96 µM | [5] 2.64 µM | [7] 2.96 µM
inactive: [3] | [4] | [6]

CCC[C@H](N[C@@H](C)C(=O)N1[C@@H]2CCCC[C@H]2C[C@H]1C(=O)O)C(=O)OCC
inactive: [1] | [2] | [8] | [6] | [9] | [7]

CC(=O)O[C@]1(C(C)=O)CC[C@H]2[C@@H]3C=C(Cl)C4=CC(=O)[C@@H]5C[C@H]5[C@]4(C)[C@@H]3CC[C@@]21C
inactive: [3]
active: [1] 14.8 µM | [10] 3.43 µM | [4] 3.43 µM | [5] 18.7 µM

CNC(=O)[C@H](CC1=CN=C2C=CCC=C12)NC(=O)[C@@H](CC(=O)NO)CC(C)C
inactive: [3] | [9]
active: [1] 0.0662 µM | [10] 0.344 µM | [4] 1.37 µM | [5] 1.18 µM | [8] 9.35 µM

NCc1c[nH]c(=S)n1[C@H]1CCc2c(F)cc(F)cc2C1
active: [1] 9.35 µM | [2] 23.5 µM | [3] 16.6 µM

CCNC(=O)c1noc(-c2cc(C(C)C)c(O)cc2O)c1-c1ccc(CN2CCOCC2)cc1
active: [1] 0.105 µM | [2] 0.105 µM | [3] 0.0935 µM | [4] 0.153 µM | [7] 0.148 µM

O=C(O)CCNc1cc(N2CCc3ccccc3CC2)nc(-c2ccccn2)n1
active: [1] 11.8 µM
inactive: [10] | [3] | [4] | [5] | [8] | [6] | [9]

COc1cc([C@@H]2c3cc4c(cc3[C@@H](O[C@@H]3O[C@@H]5CO[C@@H](C)O[C@@H]5[C@H](O)[C@@H]3O)[C@H]3COC(=O)[C@H]23)OCO4)cc(OC)c1O
inactive: [6] | [9]
active: [1] 0.662 µM | [2] 0.235 µM | [4] 2.73 µM

COc1nccc(-c2c(-c3ccc(F)cc3)ncn2C2CCNCC2)n1
inactive: [1] | [2] | [3] | [8] | [6] | [7]

c1ccc(-c2oc3ncnc(NC[C@@H]4CCCO4)c3c2-c2ccccc2)cc1
active: [1] 2.64 µM | [2] 18.7 µM | [4] 27.3 µM | [5] 29.6 µM | [9] 18.7 µM | [7] 18.7 µM

CCCCC(C=O)NC(=O)C(CC(C)C)NC(=O)OCc1ccccc1 (stereo not given)
active: [1] 26.4 µM
inactive: [2] | [3] | [8] | [6]

CC(=O)N1CCN(c2ccc(OCc3nn(C)c(C)c3-c3cccc4c(CCCOc5cc(C)c(Cl)c(C)c5)c(C(=O)O)n(Cc5cccnc5)c34)cc2)CC1
active: [1] 18.7 µM | [2] 20.9 µM | [8] 29.6 µM | [7] 18.7 µM
inactive: [6]

Cc1cc(CS(=O)(=O)c2ccccc2)cc(OCc2ccc(CN3CCC[C@H]3CO)cc2)c1
inactive: [2] | [6]
active: [1] 14.8 µM | [5] 5.9 µM | [7] 11.8 µM

Nc1nc(Cl)nc2c1ncn2[C@@H]1O[C@H](CO)[C@@H](O)[C@H]1F
inactive: [3] | [6] | [9]
active: [1] 3.72 µM | [2] 0.0372 µM

CN(C)CC[C@H](CSc1ccccc1)Nc1ccc(S(=O)(=O)NC(=O)c2ccc(N3CCN(Cc4ccccc4-c4ccc(Cl)cc4)CC3)cc2)cc1[N+](=O)[O-]
active: [1] 0.0187 µM | [2] 0.0209 µM | [3] 0.187 µM | [4] 6.85 µM | [5] 5.9 µM | [9] 11.8 µM | [7] 11.8 µM
inactive: [6]

O=c1[nH]nc(OCCCc2ccc(Cl)cc2)c(NCc2cccnc2)c1Br
active: [1] 23.5 µM | [10] 27.3 µM | [3] 23.5 µM | [4] 19.3 µM | [5] 14.8 µM | [8] 18.7 µM | [9] 23.5 µM | [7] 18.7 µM

C=C1c2cccc(O)c2C(O)=C2C(=O)[C@@]3(O)C(O)=C(C(N)=O)C(=O)[C@@H](N(C)C)[C@@H]3[C@@H](O)[C@H]12
inactive: [3] | [4] | [8] | [6]
active: [1] 23.5 µM | [2] 13.2 µM

CC(=O)OCC(=O)[C@@]1(O)CC[C@H]2[C@@H]3CCC4=CC(=O)C=C[C@]4(C)[C@@H]3[C@@H](O)C[C@@]21C
inactive: [1] | [2] | [3] | [5] | [6] | [9]

COC(=O)[C@H](c1ccccc1Cl)N1CCc2sccc2C1
inactive: [2] | [3] | [6] | [9] | [7]
active: [1] 20.9 µM

COc1cc2ncnc(Nc3cc(Br)c(O)c(Br)c3)c2cc1OC
active: [1] 1.32 µM | [2] 16.6 µM | [4] 27.3 µM | [5] 0.935 µM
inactive: [3] | [6] | [9]

Cc1cnc(Nc2cccc(CN3CCOCC3)c2)nc1Nc1cccc(S(=O)(=O)NC(C)(C)C)c1
active: [1] 8.33 µM | [10] 13.7 µM | [3] 8.33 µM | [4] 3.43 µM | [5] 13.2 µM | [8] 7.43 µM | [9] 8.33 µM | [7] 6.62 µM

C[C@]12C=CC(=O)C=C1CC[C@@H]1[C@@H]2[C@@H](O)C[C@@]2(C)[C@@H]1CC[C@]2(O)C(=O)CO
inactive: [1] | [3] | [4] | [5] | [8] | [6] | [9]
active: [2] 23.5 µM

Cc1cccc2c1CC[C@H](CN1CCC(c3c(Cl)cccc3Cl)CC1)C[C@@H]2O
inactive: [1] | [3] | [8] | [6] | [9]
active: [2] 18.7 µM | [4] 5.44 µM | [5] 33.2 µM

CC(C)Oc1cc(Nc2nc(N[C@@H](C)c3ccc(F)cn3)ncc2Cl)[nH]n1
active: [1] 1.48 µM | [2] 2.35 µM | [3] 5.26 µM | [5] 13.2 µM | [8] 5.9 µM | [9] 8.33 µM | [7] 5.26 µM
inactive: [6]

NC1(C(=O)N[C@@H](CCO)c2ccc(Cl)cc2)CCN(c2ncnc3[nH]ccc23)CC1
active: [1] 1.87 µM | [2] 18.7 µM | [3] 2.35 µM | [8] 7.43 µM | [7] 0.743 µM
inactive: [6]

CC(C)CN(C[C@H](O)[C@H](Cc1ccccc1)NC(=O)O[C@H]1CCOC1)S(=O)(=O)c1ccc(N)cc1
inactive: [1] | [2] | [3]

O=C1C(c2c(O)[nH]c3ccccc23)=Nc2ccccc21
inactive: [1] | [2] | [3] | [4] | [7]

Cc1cc(NC(=O)Nc2ccc(N(C)C)cc2)c2cc(F)cc(F)c2n1
inactive: [1] | [2] | [3] | [5] | [8] | [6] | [9] | [7]

CC(=O)Nc1cccc(-n2c(=O)n(C3CC3)c(=O)c3c(Nc4ccc(I)cc4F)n(C)c(=O)c(C)c32)c1
active: [1] 18.7 µM | [2] 18.7 µM | [5] 0.0372 µM
inactive: [8] | [6] | [7]

Cc1cc2c(cc1C1(c3ccc(C(=O)O)cn3)CC1)C(C)(C)CCC2(C)C
inactive: [1] | [2] | [3] | [8] | [7]

Cc1c(-c2cccc3c(CCCOc4cccc5ccccc45)c(C(=O)O)n(Cc4cccnc4)c23)c(COc2ccc(N3CCN([S+](=O)([O-])N(C)C)CC3)cc2)nn1C
active: [1] 23.5 µM | [2] 20.9 µM | [8] 23.5 µM
inactive: [6]

O=C(c1ccc(C(=O)N2CCC(N3CCCC3)CC2)c(Nc2ccccc2)c1)N1CCC(N2CCCC2)CC1
inactive: [1] | [10] | [3] | [4] | [5] | [8] | [6]

Cc1ccc(NC(=O)Nc2cc(C(F)(F)F)ccc2F)cc1Nc1ccc2c(c1)NC(=O)C2=Cc1ccc[nH]1
active: [1] 11.8 µM | [4] 27.3 µM | [5] 18.7 µM | [8] 18.7 µM
inactive: [6]

C[C@@H](NC(=O)c1ncnc(N)c1Cl)c1ncc(C(=O)Nc2cc(C(F)(F)F)c(Cl)cn2)s1
inactive: [3] | [8]
active: [1] 14.8 µM

Cc1nc(NC(=O)N2CCC[C@@H]2C(N)=O)sc1-c1csc(C(C)(C)C)n1
active: [1] 5.9 µM | [3] 7.43 µM | [5] 1.66 µM | [8] 5.9 µM | [9] 14.8 µM | [7] 11.8 µM

CC(C)c1onc(-c2c(Cl)cccc2Cl)c1COc1ccc(C=Cc2cccc(C(=O)O)c2)c(Cl)c1
inactive: [1] | [6]
active: [4] 30.6 µM

CCC[C@@H](NC(=O)[C@@H]1[C@H]2CCC[C@@H]2CN1C(=O)[C@@H](NC(=O)[C@@H](NC(=O)c1cnccn1)C1CCCCC1)C(C)(C)C)C(=O)C(=O)NC1CC1
inactive: [1] | [8] | [9]

CC(C)(CO)[C@@H](O)C(=O)NCCC(=O)O
inactive: [2] | [10] | [3] | [4] | [5] | [8] | [6] | [9] | [7]

O=[N+]([O-])c1ccc(Nc2ccccc2-c2ccccc2)c2nonc12
inactive: [3] | [6]
active: [1] 23.5 µM

N#CC1(c2cccc(C(=O)Nc3cc(Oc4ccc5nc(NC(=O)C6CC6)sc5n4)ccc3F)c2Cl)CC1
inactive: [1] | [6]
active: [4] 19.3 µM

COc1cc(Cl)cn2c(-c3cccc(NC4CNC4)n3)cnc12
inactive: [3] | [5] | [6]
active: [1] 10.5 µM

CC(C)CN(C[C@@H](O)[C@H](Cc1ccccc1)NC(=O)O[C@H]1CO[C@H]2OCC[C@H]21)S(=O)(=O)c1ccc(N)cc1
inactive: [3] | [6]
active: [2] 18.7 µM | [10] 3.85 µM | [4] 12.2 µM | [5] 14.8 µM
